Measured values: PubChem BioAssay (NCI)
About 83,000 compounds went through this panel and 20% of them were active in at least one assay; those are over-represented in the sample as a whole.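 Values shown are percent growth following 48 h exposure of cells in 96-well plates to a single concentration of compound; below 10 was considered active.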 The source made the active and inactive calls.

system: HS 578T breast; experiment: NCI-60 one-dose screen, 48 h (100 = growth as untreated, 0 = no growth, -100 = all killed); settings: 10 µM unless noted
Protocol: Growth inhibition of the HS 578T human tumor cell line is measured as a screen for anti-cancer activity. Cells are grown in 96 well plates and exposed to the test compound for 48 hours. Compounds are tested at a single concentration, which is 10^-5 M for most compounds. The reported endpoint is percent growth (GI% or GIPRCNT), where numbers from 0 - 100% represent growth inhibition, and numbers from -100% - 0 represent cell death. For example, a value of 40 represents 60% growth inhibition. A value of 0 means no net growth occurred over the course of the experiment. A value of -40 indicates 40% of cells at the beginning of the experiment died by the end of the experiment. A value of -100 means all cells are dead at the end of the experiment.
NCI-60 Human Tumor Cell Lines Screen was performed using the standard one-dose NCI protocol, which is described in more detail at https://dtp.cancer.gov/discovery_development/nci-60/default.htm.
Compounds with GIPRCNT values below 10 were considered active. Activity score was based on GIPRCNT using the following formula: […]
Score is 0 for GIPRCNT values of 100 or above, 50 for GIPRCNT values of 0, and 100 for GIPRCNT values of -100.

SMILES	growth
Cc1cc(N(CCCNc2ccnc3cc(Cl)ccc23)Cc2ccco2)nc(N2CCOCC2)n1	77.5% (inactive)
CC(=O)Nc1cc(F)cc(C(F)(F)F)c1Cl	88.2% (inactive)
Cc1ccncc1C(=O)O	96.5% (inactive)
CCC(=O)c1c(C)[nH]c(C)c1C	138% (inactive)
CN(C)CCCCC(C(=O)CBr)(c1ccccc1)c1ccccc1	24.2% (inactive)
CCCCCC1CCCCN1C(=O)OCC (stereo not given)	110% (inactive)
COc1cccc(-c2nn(-c3ccccc3)cc2-c2ccnc(NCCNS(=O)(=O)c3ccc(Cl)cc3)c2)c1	54.3% (inactive)
C=C(C)[C@@H]1CC[C@]2(C)[C@H](CC=C3[C@@H]4CC(C)(C)CC[C@]4(C=O)CC[C@]32C)[C@@]1(C)CCCN	96% (inactive)
Cc1cccc(C)c1NC(=O)CSC(=S)N1CCCCC1	96.8% (inactive)
COc1ccc(/C=C/C(=O)NCCO)cc1	92.4% (inactive)
COc1cc(/C=N/NC(=S)NNC(=S)NC2CCCCC2)cc(OC)c1OC	106% (inactive)
c1ccc2[nH]c(-c3ccc(Nc4nc(N5CCCCC5)nc(N5CCOCC5)n4)cc3)nc2c1	-12.6% (active)
Cn1cc(-c2csc(-c3cn(CCN)c4ccccc34)n2)c2cccnc21	67.6% (inactive)
O=C1CCN2C(=O)Nc3ccccc3C2C1 (stereo not given)	103% (inactive)
COc1cc2nc(Cl)nc(Nc3cccc(C(=O)/C=C/c4ccc(Br)cc4)c3)c2cc1OC	98.4% (inactive)
Nc1nc(N)c2nc3c(nc2n1)CCCCCCCCCC3	72.6% (inactive)
CC(=O)Cc1nsc(NC(=O)c2ccoc2COc2ccccc2)n1	107% (inactive)
CN1CCN(c2ccc3nc(-c4[nH]ncc4Nc4ncnc5c4OCCCN5)[nH]c3c2)CC1	-5.79% (active)
COc1cc2[nH]c(C(=O)c3cc(OC)c(OC)c(OC)c3)c(N)c2cc1C#CCO	19.8% (inactive)
Cc1cc(N=O)cc(C(C)(C)C)c1O	90.8% (inactive)

SMILES	growth
COc1cc(-c2cc3ncccc3c3nc(OCCN(C)C)c4cccnc4c23)cc(OC)c1OC	14.4% (inactive)
COc1ccc2c(c1)C/C(=C\c1cc(-c3ccc4c(c3)OCO4)n[nH]1)C2=O	99.4% (inactive)
O=C(CI)Nc1ccc(O)c2ccccc12	33.2% (inactive)
O=C1/C(=C\C(Cl)=C/c2ccc([N+](=O)[O-])cc2)SC(=S)N1CCc1ccc(O)cc1	31.2% (inactive)
CCCCC[C@H]1C/C=C2/C(=O)C(Cl)=C[C@@H]2C/C=C\CCCC(=O)O[C@@H](CCCCC)C/C=C2/C(=O)C(Cl)=C[C@@H]2C/C=C\CCCC(=O)O1	32.4% (inactive)
N=C(N)c1ccc(-c2ccc(-c3cc(F)cc(F)c3)o2)nc1	87.8% (inactive)
CC(=O)N1N=C(c2ccc(C)cc2)CC1c1ccc(Oc2ccc(Br)cc2)cc1 (stereo not given)	87.4% (inactive)
COc1ccc2c(c1)c(-c1nc(-c3cn(C)c4ncccc34)cs1)cn2CCN	85.6% (inactive)
CCCCC[C@H]1C/C=C2/C(=O)C(Cl)=C[C@@H]2C/C=C\CCCC(=O)O1	29.7% (inactive)
C=C(C)[C@@H]1CC[C@]2(C(=O)O)CC[C@]3(C)[C@H](CC[C@@H]4[C@@]5(C)C/C(=C/c6cccc(I)c6)C(=O)C(C)(C)[C@@H]5CC[C@]43C)[C@@H]12	43.9% (inactive)
COc1ccc(/C=C(\C#N)c2cc3ccccc3n2C(C)=O)cc1	87.4% (inactive)
Cc1ccc(-c2nc([P+](c3ccccc3)(c3ccccc3)c3ccccc3)c(N3CCOCC3)o2)cc1	16.8% (inactive)
CC/C(=N/NC(N)=O)c1ccccc1	104% (inactive)
c1cc(N2CCCC2)c2nc(-c3[nH]ncc3Nc3ncnc4[nH]ccc34)[nH]c2c1	-4.25% (active)
Cc1ccc(Sc2sc(-c3ccccc3)nc2[P+](c2ccccc2)(c2ccccc2)c2ccccc2)cc1	-1.87% (active)
CC(C)(C)c1ccc(OP(=S)(N/N=C/c2ccccc2O)Oc2ccc(C(C)(C)C)cc2)cc1	94.5% (inactive)
Cn1cc(-c2csc(-c3cn(CCCN4CCCCC4)c4ccccc34)n2)c2cccnc21	67.5% (inactive)
Cn1cc(-c2nc(-c3c[nH]c4ncccc34)cs2)c2cc(F)ccc21	66.8% (inactive)
CC(=O)OC[C@]12CC[C@@H](/C(C)=N/O)[C@@H]1[C@H]1CC[C@@H]3[C@@]4(C)CCCNC(C)(C)[C@@H]4CC[C@@]3(C)[C@]1(C)CC2	76% (inactive)
O=S(=O)(NCCNc1cc(-c2cn(-c3ccccc3)nc2-c2cccc(O)c2)ccn1)c1ccc(Br)cc1	24.8% (inactive)
